Source: article PMC11062922 (Nature Chemical Biology, 2023)
Read-outs that look alike come from different tables or passages of the source.

Key:
[1] = test system: NUAK1; conditions: read-out: apparent Kd, n = 1
[2] = test system: PAK4; conditions: read-out: apparent Kd, n = 1
[3] = compound concentrations:100 nM and 1000 nM (sheet 'Lestaurtinib' of Supplementary Table 1),run:Lestaurtinib_02496_R2,Plate:MR013
[4] = compound concentrations:100 nM and 1000 nM (sheet 'Lestaurtinib' of Supplementary Table 1),run:Lestaurtinib_02566_R2,Plate:MR014
[5] = compound concentrations:100 nM and 1000 nM (sheet 'Lestaurtinib' of Supplementary Table 1),run:Lestaurtinib_02566_R3,Plate:MR014
[6] = compound concentrations:100 nM and 1000 nM (sheet 'Lestaurtinib' of Supplementary Table 1),run:Lestaurtinib_02572_R2,Plate:MR015
[7] = compound concentrations:100 nM and 1000 nM (sheet 'Lestaurtinib' of Supplementary Table 1),run:Lestaurtinib_02584_R2,Plate:MR017
[8] = compound concentrations:100 nM and 1000 nM (sheet 'Lestaurtinib' of Supplementary Table 1),run:Lestaurtinib_02601_R1,Plate:MR018
[9] = compound concentrations:100 nM and 1000 nM (sheet 'Lestaurtinib' of Supplementary Table 1),run:Lestaurtinib_02606_R1,Plate:MR019
[10] = compound concentrations:100 nM and 1000 nM (sheet 'Lestaurtinib' of Supplementary Table 1),run:Lestaurtinib_02606_R3,Plate:MR019
[11] = compound concentrations:100 nM and 1000 nM (sheet 'Lestaurtinib' of Supplementary Table 1),run:Lestaurtinib_02624_R2,Plate:MR020
[12] = compound concentrations:100 nM and 1000 nM (sheet 'Lestaurtinib' of Supplementary Table 1),run:Lestaurtinib_02724_R1,Plate:MR021
[13] = compound concentrations:100 nM and 1000 nM (sheet 'Lestaurtinib' of Supplementary Table 1),run:Lestaurtinib_02741_R1,Plate:MR023
[14] = compound concentrations:100 nM and 1000 nM (sheet 'Lestaurtinib' of Supplementary Table 1),run:Lestaurtinib_02741_R3,Plate:MR023
[15] = compound concentrations:100 nM and 1000 nM (sheet 'Lestaurtinib' of Supplementary Table 1),run:Lestaurtinib_02748_R1,Plate:MR024
[16] = compound concentrations:100 nM and 1000 nM (sheet 'Lestaurtinib' of Supplementary Table 1),run:Lestaurtinib_02765_R1,Plate:MR026
[17] = compound concentrations:100 nM and 1000 nM (sheet 'Lestaurtinib' of Supplementary Table 1),run:Lestaurtinib_02765_R3,Plate:MR026
[18] = compound concentrations:100 nM and 1000 nM (sheet 'Lestaurtinib' of Supplementary Table 1),run:Lestaurtinib_02766_R1,Plate:MR027

**Q.** Which results are given for Lestaurtinib?
**A.** potency estimated from few doses [1, 3]: 81.1 nM; potency estimated from few doses [1, 4]: 73 nM; potency estimated from few doses [1, 5]: 85.3 nM; potency estimated from few doses [1, 6]: 17.9 nM; potency estimated from few doses ([1]; compound concentrations:100 nM and 1000 nM (sheet 'Lestaurtinib' of Supplementary Table 1),run:Lestaurtinib_02572_R3,Plate:MR015): 42.5 nM; potency estimated from few doses ([1]; compound concentrations:100 nM and 1000 nM (sheet 'Lestaurtinib' of Supplementary Table 1),run:Lestaurtinib_02577_R2,Plate:MR016): 113 nM; potency estimated from few doses ([1]; compound concentrations:100 nM and 1000 nM (sheet 'Lestaurtinib' of Supplementary Table 1),run:Lestaurtinib_02577_R3,Plate:MR016): 73.6 nM; potency estimated from few doses ([1]; compound concentrations:100 nM and 1000 nM (sheet 'Lestaurtinib' of Supplementary Table 1),run:Lestaurtinib_02584_R1,Plate:MR017): 89.4 nM; potency estimated from few doses [1, 7]: 66.9 nM; potency estimated from few doses ([1]; compound concentrations:100 nM and 1000 nM (sheet 'Lestaurtinib' of Supplementary Table 1),run:Lestaurtinib_02584_R3,Plate:MR017): 134 nM; potency estimated from few doses [1, 8]: 142 nM; potency estimated from few doses [1, 9]: 39.7 nM; potency estimated from few doses ([1]; compound concentrations:100 nM and 1000 nM (sheet 'Lestaurtinib' of Supplementary Table 1),run:Lestaurtinib_02606_R2,Plate:MR019): 58 nM; potency estimated from few doses [1, 10]: 92 nM; potency estimated from few doses [1, 11]: 82.2 nM; potency estimated from few doses ([1]; compound concentrations:100 nM and 1000 nM (sheet 'Lestaurtinib' of Supplementary Table 1),run:Lestaurtinib_02624_R3,Plate:MR020): 96.7 nM; potency estimated from few doses [1, 12]: 59.7 nM; potency estimated from few doses [1, 13]: 165 nM; potency estimated from few doses [1, 14]: 43.7 nM; potency estimated from few doses [1, 15]: 52.3 nM; potency estimated from few doses ([1]; compound concentrations:100 nM and 1000 nM (sheet 'Lestaurtinib' of Supplementary Table 1),run:Lestaurtinib_02748_R2,Plate:MR024): 40.2 nM; potency estimated from few doses ([1]; compound concentrations:100 nM and 1000 nM (sheet 'Lestaurtinib' of Supplementary Table 1),run:Lestaurtinib_02752_R1,Plate:MR025): 56.1 nM; potency estimated from few doses ([1]; compound concentrations:100 nM and 1000 nM (sheet 'Lestaurtinib' of Supplementary Table 1),run:Lestaurtinib_02752_R3,Plate:MR025): 64.1 nM; potency estimated from few doses [1, 16]: 74.4 nM; potency estimated from few doses [1, 17]: 64.4 nM; potency estimated from few doses [1, 18]: 97.5 nM; potency estimated from few doses ([1]; compound concentrations:100 nM and 1000 nM (sheet 'Lestaurtinib' of Supplementary Table 1),run:Lestaurtinib_02766_R3,Plate:MR027): 92.8 nM; potency estimated from few doses ([1]; compound concentrations:100 nM and 1000 nM (sheet 'Lestaurtinib' of Supplementary Table 1),run:Lestaurtinib_02768_R2,Plate:MR028): 41.7 nM; potency estimated from few doses ([1]; compound concentrations:100 nM and 1000 nM (sheet 'Lestaurtinib' of Supplementary Table 1),run:Lestaurtinib_02768_R3,Plate:MR028): 48.7 nM; potency estimated from few doses ([1]; compound concentrations:100 nM and 1000 nM (sheet 'Lestaurtinib' of Supplementary Table 1),run:Lestaurtinib_02795_R1,Plate:MR022): 62.8 nM; potency estimated from few doses ([1]; compound concentrations:100 nM and 1000 nM (sheet 'Lestaurtinib' of Supplementary Table 1),run:Lestaurtinib_02795_R2,Plate:MR022): 38.6 nM; potency estimated from few doses ([1]; compound concentrations:100 nM and 1000 nM (sheet 'Lestaurtinib' of Supplementary Table 1),run:Lestaurtinib_02795_R3,Plate:MR022): 165 nM; potency estimated from few doses ([1]; compound concentrations:100 nM and 1000 nM (sheet 'Lestaurtinib' of Supplementary Table 1),run:Lestaurtinib_02802_R1,Plate:MR029): 72.2 nM; potency estimated from few doses ([1]; compound concentrations:100 nM and 1000 nM (sheet 'Lestaurtinib' of Supplementary Table 1),run:Lestaurtinib_02802_R3,Plate:MR029): 44.9 nM; potency estimated from few doses ([1]; compound concentrations:100 nM and 1000 nM (sheet 'Lestaurtinib' of Supplementary Table 1),run:Lestaurtinib_02896_R1,Plate:MR030): 52.5 nM; potency estimated from few doses ([1]; compound concentrations:100 nM and 1000 nM (sheet 'Lestaurtinib' of Supplementary Table 1),run:Lestaurtinib_02896_R3,Plate:MR030): 55.1 nM; potency estimated from few doses ([1]; compound concentrations:100 nM and 1000 nM (sheet 'Lestaurtinib' of Supplementary Table 1),run:Lestaurtinib_03172_R2,Plate:MR031): 66.5 nM; potency estimated from few doses ([1]; compound concentrations:100 nM and 1000 nM (sheet 'Lestaurtinib' of Supplementary Table 1),run:Lestaurtinib_03172_R3,Plate:MR031): 62.7 nM; potency estimated from few doses ([1]; compound concentrations:100 nM and 1000 nM (sheet 'Lestaurtinib' of Supplementary Table 1),run:Lestaurtinib_03252_R1,Plate:MR032): 51.7 nM; potency estimated from few doses ([2]; compound concentrations:100 nM and 1000 nM (sheet 'Lestaurtinib' of Supplementary Table 1),run:Lestaurtinib_02339_R1,Plate:MR001): 32.7 nM; potency estimated from few doses ([2]; compound concentrations:100 nM and 1000 nM (sheet 'Lestaurtinib' of Supplementary Table 1),run:Lestaurtinib_02339_R2,Plate:MR001): 36.1 nM; potency estimated from few doses ([2]; compound concentrations:100 nM and 1000 nM (sheet 'Lestaurtinib' of Supplementary Table 1),run:Lestaurtinib_02364_R1,Plate:MR002): 32 nM; potency estimated from few doses ([2]; compound concentrations:100 nM and 1000 nM (sheet 'Lestaurtinib' of Supplementary Table 1),run:Lestaurtinib_02364_R2,Plate:MR002): 32.9 nM; potency estimated from few doses ([2]; compound concentrations:100 nM and 1000 nM (sheet 'Lestaurtinib' of Supplementary Table 1),run:Lestaurtinib_02364_R3,Plate:MR002): 35.1 nM; potency estimated from few doses ([2]; compound concentrations:100 nM and 1000 nM (sheet 'Lestaurtinib' of Supplementary Table 1),run:Lestaurtinib_02367_R1,Plate:MR003): 29.7 nM; potency estimated from few doses ([2]; compound concentrations:100 nM and 1000 nM (sheet 'Lestaurtinib' of Supplementary Table 1),run:Lestaurtinib_02367_R2,Plate:MR003): 33.6 nM; potency estimated from few doses ([2]; compound concentrations:100 nM and 1000 nM (sheet 'Lestaurtinib' of Supplementary Table 1),run:Lestaurtinib_02367_R3,Plate:MR003): 35.8 nM; potency estimated from few doses ([2]; compound concentrations:100 nM and 1000 nM (sheet 'Lestaurtinib' of Supplementary Table 1),run:Lestaurtinib_02381_R1,Plate:MR004): 31 nM; potency estimated from few doses ([2]; compound concentrations:100 nM and 1000 nM (sheet 'Lestaurtinib' of Supplementary Table 1),run:Lestaurtinib_02381_R3,Plate:MR004): 30 nM; potency estimated from few doses ([2]; compound concentrations:100 nM and 1000 nM (sheet 'Lestaurtinib' of Supplementary Table 1),run:Lestaurtinib_02407_R2,Plate:MR005): 28.6 nM; potency estimated from few doses ([2]; compound concentrations:100 nM and 1000 nM (sheet 'Lestaurtinib' of Supplementary Table 1),run:Lestaurtinib_02407_R3,Plate:MR005): 34.5 nM; potency estimated from few doses ([2]; compound concentrations:100 nM and 1000 nM (sheet 'Lestaurtinib' of Supplementary Table 1),run:Lestaurtinib_02422_R1,Plate:MR006): 44.2 nM; potency estimated from few doses ([2]; compound concentrations:100 nM and 1000 nM (sheet 'Lestaurtinib' of Supplementary Table 1),run:Lestaurtinib_02422_R2,Plate:MR006): 20.2 nM; potency estimated from few doses ([2]; compound concentrations:100 nM and 1000 nM (sheet 'Lestaurtinib' of Supplementary Table 1),run:Lestaurtinib_02438_R2,Plate:MR008): 30.6 nM; potency estimated from few doses ([2]; compound concentrations:100 nM and 1000 nM (sheet 'Lestaurtinib' of Supplementary Table 1),run:Lestaurtinib_02443_R2,Plate:MR009): 31.9 nM; potency estimated from few doses ([2]; compound concentrations:100 nM and 1000 nM (sheet 'Lestaurtinib' of Supplementary Table 1),run:Lestaurtinib_02443_R3,Plate:MR009): 33.2 nM; potency estimated from few doses ([2]; compound concentrations:100 nM and 1000 nM (sheet 'Lestaurtinib' of Supplementary Table 1),run:Lestaurtinib_02482_R2,Plate:MR011): 36.2 nM; potency estimated from few doses ([2]; compound concentrations:100 nM and 1000 nM (sheet 'Lestaurtinib' of Supplementary Table 1),run:Lestaurtinib_02487_R2,Plate:MR012): 38.6 nM; potency estimated from few doses ([2]; compound concentrations:100 nM and 1000 nM (sheet 'Lestaurtinib' of Supplementary Table 1),run:Lestaurtinib_02487_R3,Plate:MR012): 39.1 nM; potency estimated from few doses ([2]; compound concentrations:100 nM and 1000 nM (sheet 'Lestaurtinib' of Supplementary Table 1),run:Lestaurtinib_02496_R1,Plate:MR013): 33 nM; potency estimated from few doses [2, 3]: 30.6 nM; potency estimated from few doses ([2]; compound concentrations:100 nM and 1000 nM (sheet 'Lestaurtinib' of Supplementary Table 1),run:Lestaurtinib_02496_R3,Plate:MR013): 35.4 nM; potency estimated from few doses ([2]; compound concentrations:100 nM and 1000 nM (sheet 'Lestaurtinib' of Supplementary Table 1),run:Lestaurtinib_02566_R1,Plate:MR014): 27.9 nM; potency estimated from few doses [2, 4]: 31 nM; potency estimated from few doses [2, 5]: 38.2 nM; potency estimated from few doses ([2]; compound concentrations:100 nM and 1000 nM (sheet 'Lestaurtinib' of Supplementary Table 1),run:Lestaurtinib_02572_R1,Plate:MR015): 26.1 nM; potency estimated from few doses [2, 6]: 37.9 nM; potency estimated from few doses [2, 7]: 27.4 nM; potency estimated from few doses [2, 8]: 32.9 nM; potency estimated from few doses ([2]; compound concentrations:100 nM and 1000 nM (sheet 'Lestaurtinib' of Supplementary Table 1),run:Lestaurtinib_02601_R2,Plate:MR018): 36.5 nM; potency estimated from few doses ([2]; compound concentrations:100 nM and 1000 nM (sheet 'Lestaurtinib' of Supplementary Table 1),run:Lestaurtinib_02601_R3,Plate:MR018): 32.3 nM; potency estimated from few doses [2, 9]: 35.4 nM; potency estimated from few doses [2, 10]: 35.6 nM; potency estimated from few doses ([2]; compound concentrations:100 nM and 1000 nM (sheet 'Lestaurtinib' of Supplementary Table 1),run:Lestaurtinib_02624_R1,Plate:MR020): 26.1 nM; potency estimated from few doses [2, 11]: 31 nM; potency estimated from few doses [2, 12]: 32.9 nM; potency estimated from few doses ([2]; compound concentrations:100 nM and 1000 nM (sheet 'Lestaurtinib' of Supplementary Table 1),run:Lestaurtinib_02724_R3,Plate:MR021): 33 nM; potency estimated from few doses [2, 13]: 38.6 nM; potency estimated from few doses ([2]; compound concentrations:100 nM and 1000 nM (sheet 'Lestaurtinib' of Supplementary Table 1),run:Lestaurtinib_02741_R2,Plate:MR023): 39.4 nM; potency estimated from few doses [2, 14]: 35.6 nM; potency estimated from few doses [2, 15]: 30.4 nM; potency estimated from few doses [2, 16]: 29.8 nM; potency estimated from few doses ([2]; compound concentrations:100 nM and 1000 nM (sheet 'Lestaurtinib' of Supplementary Table 1),run:Lestaurtinib_02765_R2,Plate:MR026): 36.5 nM; potency estimated from few doses [2, 17]: 36.5 nM; potency estimated from few doses [2, 18]: 27.8 nM
